# Measurements from article PMC7862700, “An all-to-all approach to the identification of sequence-specific readers for epigenetic DNA modifications on cytosine”.
# Experiments:
# Assay in all cases: DAPPL (digital affinity profiling via proximity ligation, sequencing); 10 mM Tris-HCl pH 7.5, 50 mM NaCl, 1 mM DTT, 4% glycerol, room temperature, 30 min; GST-TFs on glutathione beads, 16-mer random dsDNA library, 0.1% formaldehyde crosslink after washing; high values mean tight binding
# Settings in all cases: protein: recombinant; tags: N-terminal GST; dsDNA, one strand shown
# ETV1 = ETV1 (Homo sapiens, UniProt P50549 1-477)
# Sequence of ETV1 (P50549 whole entry, the tested form may be a part): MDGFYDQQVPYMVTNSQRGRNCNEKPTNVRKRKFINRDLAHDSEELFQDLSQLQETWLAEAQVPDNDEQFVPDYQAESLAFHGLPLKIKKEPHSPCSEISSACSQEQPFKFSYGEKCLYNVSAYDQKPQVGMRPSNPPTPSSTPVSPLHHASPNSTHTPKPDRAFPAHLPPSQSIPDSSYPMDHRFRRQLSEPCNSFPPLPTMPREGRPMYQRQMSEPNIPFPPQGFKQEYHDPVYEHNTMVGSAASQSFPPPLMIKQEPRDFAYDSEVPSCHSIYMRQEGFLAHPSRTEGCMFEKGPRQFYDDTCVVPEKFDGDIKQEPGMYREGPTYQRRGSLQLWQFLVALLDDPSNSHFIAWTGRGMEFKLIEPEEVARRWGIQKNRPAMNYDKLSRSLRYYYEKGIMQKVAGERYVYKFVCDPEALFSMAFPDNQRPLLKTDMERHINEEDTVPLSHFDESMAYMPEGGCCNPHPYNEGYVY
# Outline: (§1)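 In yeast, human transcription factors were expressed with a GST fusion, then pulled down on glutathione beads and given DNA barcodes. Pooled with a tag-only sample, they were exposed to 200 nmole of a 16-mer random double-stranded DNA library (Tris/NaCl/DTT/glycerol buffer, room temperature, 30 min), washed, crosslinked with 0.1% formaldehyde, proximity-ligated using BsaI/T4 ligase for 1 h at 37 °C, PCR-amplified and read on an Illumina NextSeq500. Each hexamer's frequency of reads for a factor, divided by the matching frequency for the tag-only sample, gives the binding signal.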
# ERF = biological target: T1, ERF (Homo sapiens, UniProt P50548 1-548)
# T1 sequence: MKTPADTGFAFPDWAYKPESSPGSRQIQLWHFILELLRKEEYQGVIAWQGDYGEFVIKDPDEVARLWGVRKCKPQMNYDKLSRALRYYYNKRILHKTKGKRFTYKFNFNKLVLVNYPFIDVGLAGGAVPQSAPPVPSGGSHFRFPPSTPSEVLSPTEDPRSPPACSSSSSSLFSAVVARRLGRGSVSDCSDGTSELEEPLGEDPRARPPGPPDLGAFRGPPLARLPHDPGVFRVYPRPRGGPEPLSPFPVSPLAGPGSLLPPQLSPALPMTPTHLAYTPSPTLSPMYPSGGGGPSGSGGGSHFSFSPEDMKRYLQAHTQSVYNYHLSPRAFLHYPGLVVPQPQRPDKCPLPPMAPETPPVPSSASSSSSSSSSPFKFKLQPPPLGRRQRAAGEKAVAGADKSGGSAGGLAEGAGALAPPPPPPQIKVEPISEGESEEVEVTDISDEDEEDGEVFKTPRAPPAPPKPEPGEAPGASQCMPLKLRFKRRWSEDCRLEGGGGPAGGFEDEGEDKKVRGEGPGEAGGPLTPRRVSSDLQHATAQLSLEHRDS
# Outline: as §1
# ETV3L = biological target: T2, ETV3L (Homo sapiens, UniProt Q6ZN32 1-361)
# T2 sequence: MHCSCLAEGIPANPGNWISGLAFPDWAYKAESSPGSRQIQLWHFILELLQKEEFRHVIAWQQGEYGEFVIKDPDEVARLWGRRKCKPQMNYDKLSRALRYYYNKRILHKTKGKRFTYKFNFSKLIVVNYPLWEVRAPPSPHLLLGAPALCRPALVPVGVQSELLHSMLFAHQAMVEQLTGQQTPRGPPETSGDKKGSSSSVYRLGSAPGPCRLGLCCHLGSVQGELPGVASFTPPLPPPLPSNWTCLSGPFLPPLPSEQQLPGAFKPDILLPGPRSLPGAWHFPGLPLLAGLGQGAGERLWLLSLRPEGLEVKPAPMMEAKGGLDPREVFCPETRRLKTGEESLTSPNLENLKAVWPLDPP
# Outline: as §1
# ETS2 = biological target: T3, ETS2 (Homo sapiens, UniProt P15036 1-469)
# T3 sequence: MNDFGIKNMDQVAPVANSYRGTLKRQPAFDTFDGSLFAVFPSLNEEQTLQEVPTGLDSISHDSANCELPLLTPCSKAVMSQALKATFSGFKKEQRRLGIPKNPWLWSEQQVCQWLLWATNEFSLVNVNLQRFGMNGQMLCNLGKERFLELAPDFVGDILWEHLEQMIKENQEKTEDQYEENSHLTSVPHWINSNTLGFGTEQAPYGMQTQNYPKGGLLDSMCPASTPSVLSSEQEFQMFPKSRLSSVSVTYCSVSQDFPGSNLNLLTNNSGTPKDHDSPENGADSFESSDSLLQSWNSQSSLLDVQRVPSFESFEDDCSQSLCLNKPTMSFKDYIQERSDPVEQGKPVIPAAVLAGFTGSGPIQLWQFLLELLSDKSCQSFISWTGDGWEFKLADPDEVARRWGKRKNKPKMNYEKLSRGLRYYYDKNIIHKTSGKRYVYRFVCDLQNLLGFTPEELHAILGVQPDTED
# Outline: as §1
# SPDEF = biological target: T4, SPDEF (Homo sapiens, UniProt O95238 1-335)
# T4 sequence: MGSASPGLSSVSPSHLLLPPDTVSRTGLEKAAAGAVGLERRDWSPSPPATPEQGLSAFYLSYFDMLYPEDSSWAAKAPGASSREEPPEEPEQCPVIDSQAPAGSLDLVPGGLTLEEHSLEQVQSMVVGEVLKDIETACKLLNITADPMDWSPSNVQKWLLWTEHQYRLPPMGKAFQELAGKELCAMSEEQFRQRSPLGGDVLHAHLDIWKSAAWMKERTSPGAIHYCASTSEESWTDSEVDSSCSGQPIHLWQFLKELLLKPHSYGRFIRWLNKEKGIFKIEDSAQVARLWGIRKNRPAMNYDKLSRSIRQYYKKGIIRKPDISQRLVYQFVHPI
# Outline: as §1
# ETV7 = biological target: T5, ETV7 (Homo sapiens, UniProt Q9Y603 1-341)
# T5 sequence: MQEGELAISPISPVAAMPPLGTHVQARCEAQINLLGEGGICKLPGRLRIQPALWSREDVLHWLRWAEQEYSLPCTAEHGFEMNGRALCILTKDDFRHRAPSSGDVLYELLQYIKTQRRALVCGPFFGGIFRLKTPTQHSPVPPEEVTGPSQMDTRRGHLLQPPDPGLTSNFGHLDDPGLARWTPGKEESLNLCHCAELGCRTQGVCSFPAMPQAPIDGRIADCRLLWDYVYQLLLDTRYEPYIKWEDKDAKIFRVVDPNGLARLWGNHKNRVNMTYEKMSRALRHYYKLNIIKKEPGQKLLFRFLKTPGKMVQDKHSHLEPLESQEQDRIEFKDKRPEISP
# Outline: as §1
# ELF5 = biological target: T6, ELF5 (Homo sapiens, UniProt Q9UKW6-2 1-255)
# T6 sequence: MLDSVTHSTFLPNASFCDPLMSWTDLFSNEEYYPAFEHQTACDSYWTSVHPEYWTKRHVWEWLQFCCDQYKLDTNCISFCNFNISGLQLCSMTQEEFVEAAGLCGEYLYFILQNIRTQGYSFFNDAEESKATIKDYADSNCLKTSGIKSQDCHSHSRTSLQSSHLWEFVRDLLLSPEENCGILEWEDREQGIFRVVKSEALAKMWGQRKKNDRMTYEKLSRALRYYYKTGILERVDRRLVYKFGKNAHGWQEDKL
# Outline: as §1
# ETV3 = biological target: T7, ETV3 (Homo sapiens, UniProt P41162-2 1-143)
# T7 sequence: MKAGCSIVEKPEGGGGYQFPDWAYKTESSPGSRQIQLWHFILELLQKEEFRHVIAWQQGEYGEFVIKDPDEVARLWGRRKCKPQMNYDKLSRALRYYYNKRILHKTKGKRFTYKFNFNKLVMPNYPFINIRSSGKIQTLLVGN
# Outline: as §1
# ETV6 = ETV6 (Homo sapiens, UniProt P41212 1-452)
# Sequence of ETV6 (P41212 whole entry): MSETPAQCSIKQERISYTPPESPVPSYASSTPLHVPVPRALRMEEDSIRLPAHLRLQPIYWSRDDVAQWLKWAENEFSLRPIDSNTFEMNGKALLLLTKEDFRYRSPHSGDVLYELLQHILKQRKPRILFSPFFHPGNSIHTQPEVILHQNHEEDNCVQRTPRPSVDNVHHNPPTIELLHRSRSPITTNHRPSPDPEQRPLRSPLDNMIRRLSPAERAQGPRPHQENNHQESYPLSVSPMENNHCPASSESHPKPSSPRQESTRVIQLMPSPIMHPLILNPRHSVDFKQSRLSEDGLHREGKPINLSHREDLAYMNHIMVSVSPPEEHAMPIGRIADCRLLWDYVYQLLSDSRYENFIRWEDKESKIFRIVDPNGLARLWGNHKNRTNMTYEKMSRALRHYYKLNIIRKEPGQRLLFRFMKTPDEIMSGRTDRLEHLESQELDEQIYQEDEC
# Outline: as §1
sequence,measurement,setting,value
TTTGAT,binding signal,ETV1,"1.25 fold enrichment (6-mer frequency, TF over GST control)"
same,binding signal,ERF,"1.21 fold enrichment (6-mer frequency, TF over GST control)"
same,binding signal,ETV3L,"1.28 fold enrichment (6-mer frequency, TF over GST control)"
same,binding signal,ETS2,"1.26 fold enrichment (6-mer frequency, TF over GST control)"
same,binding signal,SPDEF,"1.12 fold enrichment (6-mer frequency, TF over GST control)"
same,binding signal,ETV7,"1.28 fold enrichment (6-mer frequency, TF over GST control)"
same,binding signal,ELF5,"1.26 fold enrichment (6-mer frequency, TF over GST control)"
same,binding signal,ETV3,"1.32 fold enrichment (6-mer frequency, TF over GST control)"
same,binding signal,ETV6,"1.26 fold enrichment (6-mer frequency, TF over GST control)"
